Bioassay records (PubChem)
hcDAF12 agonist: activates DAF-12 receptor from parasite H. contortus. HEK293 hcDAF-12 lit1-tk-luc reporter, luminescence; 0% DMSO, 100% Δ7-dafachronic acid. activation, % at 6.8 µM. 1.4% of 370,000 active. AID 652067;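 active = activation above the mean of all tested compounds plus 3 SD, cut at about 5.5% in these data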;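 note: 100% = response to 3 µM Δ7-dafachronic acid high control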
ssDAF-12 act: activates DAF-12 receptor from parasite S. stercoralis; HEK293 ssDAF-12/GRIP1 lit1-tk-luc reporter, luminescence; % of 3 µM dafachronic acid response; activation, % at 6.8 µM; 1% of 370,000 active; AID 652126;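 active = activation above the mean over all tested compounds plus 3 SD, cut at about 0.9% in these data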;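 note: 0% = DMSO-only wells and 100% = 3 µM delta7-dafachronic acid wells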
DAX1 inh-1: DAX1 (NR0B1) inhibition, primary screen. HEK293T StAR-luciferase reporter, SF-1/DAX-1 repression relief. inhibition, % at 6.8 µM. 1.1% of 370,000 active. AID 652010;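 active = inhibition above the mean over all tested compounds plus 3 SD, cut at about 3.6% in these data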;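 note: 0% = DAX-1 cells with DMSO and 100% = cells lacking DAX-1 with DMSO; higher inhibition means more luminescence from relief of DAX-1 repression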
hgDAF12 agonist: agonists of H. glycines DAF-12 nuclear receptor. HEK293 GAL4-hgDAF12 UAS-luciferase reporter, agonist luminescence; normalized to butyrate control. activation, % at 6.8 µM. 1.8% of 370,000 active;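 active = activation above a cutoff set at the mean of all screened compounds plus 3 SD, cut at about 10% in these data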;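 note: 0% = DMSO wells and 100% = sodium butyrate wells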
DAX1 inh-2: NR0B1 (DAX1) inhibition | HEK293 Gal4-DAX1 luciferase reporter, luminescence | 0.99% of 340,000 active | AID 504766 | inhibition, % at 6.75 µM | P51843;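 active = inhibition above the mean over all tested compounds plus 3 SD, cut at about 4.2% in these data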;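 note: 0% = DAX1-transfected cells with DMSO and 100% = empty-vector control cells with DMSO; inhibition shows as a rise in luminescence from relieved DAX1 repression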
DAX1 conf: NR0B1 (human) inhibition, confirmation; shares compounds with DAX1 inh-1; HEK293T StAR-promoter luciferase reporter, SF-1/DAX-1 repression; inhibition, % at 6.8 µM; 87% of 2,400 active; AID 652134;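 active = inhibition above the average of every tested compound plus 3 SD, cut at about 3.8% in these data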;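 note: 0% = DAX-1 cells with DMSO and 100% = no DAX-1 control cells with DMSO; active compounds raise luminescence by relieving repression of the StAR reporter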
SF1 AF2mut Luc: counter-screen for DAX1 inhibitors: nonselective inhibitors with SF-1 AF2 mutant. 78% of 2,400 active. HEK293 StAR-luciferase, luminescence. AID 652136. shares compounds with DAX1 inh-1. inhibition, % at 6.8 µM;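 active = inhibition above the mean of all tested compounds plus 3 SD, cut at about 3% in these data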;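 note: 0% = DAX-1 transfected cells with DMSO and 100% = cells without DAX-1 with DMSO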
LXRb hcDAF ctr: activates human LXR-beta, counter-screen for hcDAF-12 agonists. activation, % at 6.8 µM. HEK293 Gal4-LXR tk-luc reporter, luminescence, 24 h; normalized: DMSO 0%, positive control 100%. shares compounds with hcDAF12 agonist. 3,400 tested, under 10 active. AID 743027;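 active = mean percent activation of the reporter above a cutoff set as the average over tested compounds plus their standard deviation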
Target sequence (P55055 whole entry, looked up, the tested form may be a part): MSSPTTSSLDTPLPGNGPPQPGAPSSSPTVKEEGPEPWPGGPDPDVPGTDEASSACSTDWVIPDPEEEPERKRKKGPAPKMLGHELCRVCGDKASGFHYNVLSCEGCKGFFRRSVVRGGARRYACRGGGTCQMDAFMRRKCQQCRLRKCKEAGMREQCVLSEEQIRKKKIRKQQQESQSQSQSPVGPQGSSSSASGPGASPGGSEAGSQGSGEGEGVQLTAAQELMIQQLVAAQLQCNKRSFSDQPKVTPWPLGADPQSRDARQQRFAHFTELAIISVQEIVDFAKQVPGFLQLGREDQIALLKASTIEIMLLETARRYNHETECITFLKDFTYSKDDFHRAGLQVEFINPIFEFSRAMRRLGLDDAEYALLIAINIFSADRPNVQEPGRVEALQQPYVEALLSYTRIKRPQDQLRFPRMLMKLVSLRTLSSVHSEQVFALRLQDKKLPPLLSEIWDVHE
hcDAF12 conf: confirmation of H. contortus DAF-12 agonists; shares compounds with hcDAF12 agonist; activation, % at 6.8 µM; HEK293 hcDAF-12 lit1-tk-luc reporter, luminescence; % of Δ7-dafachronic acid response; AID 743032; 61% of 3,400 active;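 active = mean activation across triplicate tests above the threshold derived from the earlier primary screen, cut at about 5.5% in these data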;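 note: 0% = DMSO only wells and 100% = 3 µM Δ7-dafachronic acid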
hgDAF12 conf: hgDAF-12 agonism, confirmation assay; shares compounds with hgDAF12 agonist; HEK293 GAL4-hgDAF12 luciferase reporter, agonist mode; percent of butyrate response; activation, % at 6.8 µM; 80% of 3,300 active; AID 743050;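 active = mean activation over triplicate wells above the hit cutoff derived from the earlier primary screen, cut at about 11% in these data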;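 note: 0% = DMSO low control and 100% = 2 mM sodium butyrate high control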
LXR ag 2: activates human LXR-beta, counter-screen for DAF-12 agonists. shares compounds with hgDAF12 agonist. HEK293 Gal4-LXR luciferase reporter, 24 h. activation, % at 6.8 µM. 3,300 tested, under 10 active;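 active = mean activation of the triplicate above a set limit carried over from the primary screen, none filed active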
Starred values were filed as active, the others as inactive; x = not tested or not shown. Shown are actives, neighbours in structure and some others; about 4.1% of the full set was active somewhere.

SMILES	hcDAF12 agonist	ssDAF-12 act	DAX1 inh-1	hgDAF12 agonist	DAX1 inh-2	DAX1 conf	SF1 AF2mut Luc	hgDAF12 conf	LXR ag 2	others
Cc1cc(NC(=O)c2ccc3nccnc3c2)ccc1Br	5	1	5.6*	16*	2	7.6*	4.7*	15*	1
Nc1c(C(=O)Nc2cccc(F)c2)nnn1-c1ccc2c(c1)OCCO2	7.0*	1	4.5*	17*	-1	16*	5.2*	18*	1	LXRb hcDAF ctr=2;hcDAF12 conf=8.4*
O=C(CSc1ccccc1)Nc1ccc2c(c1)OCCO2	6	1.0*	11*	15*	3	14*	7.5*	15*	1
COc1cc(Cl)ccc1OCc1cc(C(=O)N(C)Cc2nnc(C)o2)no1	2	0	2	3	0	x	x	x	x
O=C(Nc1ccc(N2CCCCC2)cc1)c1ccc(F)cc1	8.3*	1	4.6*	13*	0	12*	6.0*	20*	1	LXRb hcDAF ctr=1;hcDAF12 conf=2
CCOCC(=O)Nc1cc(C(=O)NCCc2ccccc2)ccc1Cl	4	0	4.5*	14*	2	9.0*	4.3*	13*	0
CC(C)C(C)NC(=O)COC(=O)C1CCN(S(=O)(=O)c2ccc3c(c2)OCCO3)CC1 (configuration not stated)	-1	-1	0	-2	2	x	x	x	x
Oc1ccc(N=Nc2n[nH]c(-c3ccccc3)n2)cc1	5	1	7.1*	15*	0	15*	9.2*	17*	1
Cc1ccc(CN2CC(C(=O)Nc3cc(C)ccn3)CC2=O)cc1 (configuration not stated)	3	0	11*	22*	2	12*	3.1*	22*	0
COC(=O)Nc1ccc2c(c1)OCO2	0	-1	1	5	0	x	x	x	x
Clc1ccccc1Nc1nc2ccccc2o1	11*	1.2*	9.3*	13*	1	14*	9.0*	23*	1	LXRb hcDAF ctr=1;hcDAF12 conf=10*
Cn1c(=S)[nH]c(=O)c2ncc(=O)[nH]c21	-1	0	0	3	-1	x	x	x	x
COc1cc(SC)ccc1C(=O)Nc1ccc(C)cc1	14*	2.1*	5.5*	18*	7.1*	13*	9.9*	20*	1	LXRb hcDAF ctr=2;hcDAF12 conf=13*
CC(c1nc2ccccc2[nH]1)N(C(=O)Cc1csc2ccccc12)c1cccnc1 (configuration not stated)	0	-1	-1	-4	x	x	x	x	x
Cc1ccc2nc(-c3ccc(F)cc3)c(Cc3ccccn3)n2c1	8.6*	0	9.3*	14*	x	8.1*	6.7*	11*	1	LXRb hcDAF ctr=0;hcDAF12 conf=1
COc1ccc(-c2ccc3ccccc3n2)cc1	9.6*	1	12*	24*	-1	20*	8.7*	17*	1	LXRb hcDAF ctr=2;hcDAF12 conf=11*
CC(C#N)(Cc1ccccc1)Nc1ccccc1 (configuration not stated)	6.5*	0	5.0*	14*	-1	0	1	-2	0
CC(=O)c1cc(-c2ccccc2)n(CC(=O)Nc2cccc(C)c2)c1C	-3	-1	0	-2	1	x	x	x	x
COc1cccc(-c2ccc(SCC(=O)NCCc3ccccc3)nn2)c1	4	-1	-3	3	-1	x	x	x	x
O=C(N/N=C/c1c(F)cccc1Cl)c1cc(C2CC2)[nH]n1	1	0	2	8	1	x	x	x	x
N/C(=N\O)c1ccccc1-n1cccc1	-1	-2	0	1	-1	x	x	x	x
C/C(=N\NC(=O)c1cccc2ccccc12)c1cccs1	-1	0	1	1	1	x	x	x	x
COc1cccc(C2CC(c3ccc(C)cc3)n3nc(N)nc3N2)c1 (configuration not stated)	-3	-2	0	-1	2	x	x	x	x
O=C1C(=O)c2ccccc2C(O)=C1c1ccccc1F	-2	-1	-1	-5	2	x	x	x	x
Cc1ccn2c(c1)nc(=S)n2C(=O)c1ccccc1	6.7*	1	6.5*	15*	4.5*	8.0*	1	11*	1	LXRb hcDAF ctr=1;hcDAF12 conf=12*
SMILES	hcDAF12 agonist	ssDAF-12 act	DAX1 inh-1	hgDAF12 agonist	DAX1 inh-2	DAX1 conf	SF1 AF2mut Luc	hgDAF12 conf	LXR ag 2	others
O=C(CSC(=S)N1CCCC1)c1ccccc1	4	0	9.6*	18*	-1	9.5*	7.4*	14*	1
CCCn1cnc2cc(NC(=O)c3ccco3)ccc21	6.6*	1.2*	5.5*	15*	0	3	3.8*	10	0	LXRb hcDAF ctr=0;hcDAF12 conf=3
O=C(Nc1ccccc1Cl)c1ccc2c(=O)n3c(nc2c1)CCC3	3	0	12*	15*	0	8.8*	5.0*	14*	1
CCCCCCN1C=CC(=C2C(=O)c3ccccc3C2=O)C=C1	8.6*	1.1*	9.4*	14*	-2	0	-4	6	1	LXRb hcDAF ctr=1;hcDAF12 conf=6.1*
COc1ccc(OC)c(/C=N/N=C(\N)c2nonc2N)c1	4	0	0	9	3	x	x	x	x
CCC(CO)Nc1ccn2nc(-c3ccccc3)cc2n1 (configuration not stated)	3	0	9.5*	18*	x	8.9*	7.2*	16*	1
COc1ccc(C2CC(c3cccs3)=NN2S(C)(=O)=O)cc1 (configuration not stated)	2	-2	1	3	2	x	x	x	x
Cn1nnnc1SCC(=O)Nc1ccccc1N1CCOCC1	2	-1	-1	-1	0	x	x	x	x
Clc1cccc(N/N=C/c2ccc(N3CCOCC3)cc2)c1	2	-1	1	2	1	x	x	x	x
N/C(=N\N=C\c1cccc(O)c1)c1nonc1N	13*	3.2*	7.2*	20*	-1	15*	11*	17*	1	LXRb hcDAF ctr=2;hcDAF12 conf=9.0*
CCC(C(=O)OC(C)C(=O)Nc1ccc(Cl)cn1)c1ccccc1 (configuration not stated)	-1	-1	0	-2	0	x	x	x	x
